High-throughput results (PubChem BioAssay)
In the library only some 5.2% were active in any assay of this set; here they are far more common.
A3G deaminase: blocks human APOBEC3G single-stranded DNA deamination; Q9HC16; recombinant A3G, ssDNA deamination FAM/TAMRA fluorescence; inhibition, % at 20 µM; actives 0.28% (n = 330,000);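 active means inhibition of at least 40% at 20 µM, with no more than 30% in the related APOBEC3A deaminase screen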;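 further: plate controls were DMSO wells with A3G for no effect and wells lacking A3G enzyme for full effect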
ALR H2O2 inh: inhibitors of human sulfhydryl oxidase ALR | P55789 | purified ALR, DTT oxidation, H2O2 HRP-luminol luminescence | inhibition, % (test concentration not listed) | actives 3.8% (n = 290,000) | AID 485317;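 active means mean replicate inhibition above about 79%, with every replicate also reaching it, limit read from the data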
Target sequence (P55789 whole entry, looked up): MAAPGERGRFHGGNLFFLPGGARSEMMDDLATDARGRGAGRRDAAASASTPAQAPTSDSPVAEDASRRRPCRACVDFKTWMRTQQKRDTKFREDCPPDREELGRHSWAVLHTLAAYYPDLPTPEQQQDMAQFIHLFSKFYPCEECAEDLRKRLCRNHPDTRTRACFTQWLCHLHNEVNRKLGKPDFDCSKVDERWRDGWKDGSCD
Yeast superoxide: caloric restriction mimetics inhibiting age-related superoxide in yeast | S. cerevisiae aged cells, superoxide DHE fluorescence; stronger effect = lower value | superoxide response (% of plate mean), % at 10 µM | actives 0.18% (n = 330,000) | AID 2690;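 active means superoxide response under a set limit, about three screen SD below normal, cut at about 65% in these data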;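 further: yeast aged for seven days with compound at 30 °C before DHE staining; 100% = average MFI of all compound-treated wells on the plate with controls excluded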
A3A deaminase: inhibitors of human APOBEC3A DNA deaminase; P31941; inhibition, % at 20 µM; actives 0.41% (n = 330,000); recombinant A3A, FAM/TAMRA ssDNA deamination fluorescence;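 active means at least 40% inhibition at 20 µM here, with at most 30% in a related deaminase screen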;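 further: plate controls were A3A with DMSO for no effect and wells lacking A3A enzyme for full effect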
Target sequence (P31941 whole entry, looked up): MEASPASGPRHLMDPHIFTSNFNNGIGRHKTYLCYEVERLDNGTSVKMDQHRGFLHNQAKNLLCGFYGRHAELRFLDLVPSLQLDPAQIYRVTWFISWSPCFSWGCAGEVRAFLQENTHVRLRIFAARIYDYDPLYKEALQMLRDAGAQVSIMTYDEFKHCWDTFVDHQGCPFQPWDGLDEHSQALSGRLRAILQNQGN
CendR NRP1 mod: NRP-1/CendR interaction modulation; O14786; FAM-RPARPAR peptide binding to NRP-1, fluorescence polarization; inhibition, % at 25 µM; actives 0.85% (n = 360,000);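 active means inhibition or corrected inhibition above about 18%, plus a signal ratio from 0.5 to 1.5, limit read from the data, passing the limit was not always enough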
PfM18AAP inh-1: blocks P. falciparum M18 aspartyl aminopeptidase; recombinant PfM18AAP, H-Glu-NHMec fluorogenic cleavage; inhibition, % at 7.35 µM; actives 1.2% (n = 290,000);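 active means inhibition above the campaign mean inhibition over all tested compounds plus 3 SD, cut at about 28% in these data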;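 further: 0% = plate median of test compound wells and 100% = 2 mM ZnCl2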
PfM18AAP inh-2: confirmation of Plasmodium falciparum M18 aspartyl aminopeptidase inhibitors; inhibition, % at 7.35 µM; AID 2170; recombinant PfM18AAP, H-Glu-NHMec fluorogenic cleavage; shares compounds with PfM18AAP inh-1; actives 28% (n = 2,400);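 active means mean inhibition over replicate wells above the hit cutoff set for the earlier primary screen, cut at about 29% in these data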;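 further: 0% = median of test compound wells and 100% = 2 mM ZnCl2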
CTSL1 counter: counter-screen for PFM18AAP inhibitors: confirmation of human cathepsin L inhibitors | shares compounds with PfM18AAP inh-1 | purified cathepsin L1, Z-Leu-Arg-MCA fluorescence | inhibition, % at 5.96 µM | 2,400 tested, under 10 active | AID 2178;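 active means average inhibition across replicates above the hit cutoff set in the earlier primary screen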;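 further: 0% = median of test compound wells and 100% = Z-Phe-Ala-diazomethylketone 1 µM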
Target sequence (P07711 whole entry, looked up): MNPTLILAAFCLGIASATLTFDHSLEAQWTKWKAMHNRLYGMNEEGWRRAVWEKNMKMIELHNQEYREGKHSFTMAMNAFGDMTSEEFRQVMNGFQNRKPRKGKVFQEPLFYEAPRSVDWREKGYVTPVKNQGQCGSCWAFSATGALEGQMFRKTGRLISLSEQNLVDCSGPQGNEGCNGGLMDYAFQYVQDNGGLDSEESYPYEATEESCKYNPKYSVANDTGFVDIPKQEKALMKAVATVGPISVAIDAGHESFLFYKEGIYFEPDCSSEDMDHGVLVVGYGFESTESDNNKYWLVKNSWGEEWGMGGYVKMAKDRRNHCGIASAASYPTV
Numbers without * were called inactive; u = inconclusive; x = no result given; ! = not confirmed by another sample.

SMILES | A3G deaminase | ALR H2O2 inh | Yeast superoxide | A3A deaminase | CendR NRP1 mod | PfM18AAP inh-1 | PfM18AAP inh-2 | CTSL1 counter
Cc1onc(-c2ccccc2)c1C(=O)N1CCCC(C)(C(=O)NS(=O)(=O)C2CC2)C1 (stereo not drawn) | x | x | x | x | 2.8 | x | x | x
COc1ccc(N2CCN(C(=O)c3cc(=O)c4ccc(C)cc4o3)CC2)cc1 | 0.7 | -6.3 | 106.0 | -1.8 | -5.2 | 6.2 | x | x
CC(=O)c1c(C(C)=O)c(C)n(-c2ccc(N)c(C)c2)c1C | -3.3 | x | 102.6 | -1.1 | 0.1 | 32.4* | -40.4 | 0.0
CCc1ccccc1NC(=S)Nn1cnnc1 | 0.2 | 9.1 | 92.3 | -0.8 | -0.8 | 76.4* | 69.9* | -6.6
CC(C)(C)c1ccc(OCc2ccc(C(=O)N/N=C/c3ccc(O)c(O)c3)cc2)cc1 | -5.5 | x | 95.0 | 5.1 | -23.4 | 36.2* | -5.3 | -6.5
CC(NS(=O)(=O)c1cccc(Cl)c1)C(=O)N(C)C1CCN(C)CC1 (stereo not drawn) | -14.8 | -19.0 | 84.3 | -3.9 | -1.3 | -4.8 | x | x
CC(=O)Nc1ccc(/C=C(\C#N)S(=O)(=O)c2ccc(C)cc2)cc1 | 1.1 | -0.6 | 91.3 | -1.0 | 8.5 | x | x | x
Cc1sc(NC(=S)Nc2ccc(F)cc2)c(C(N)=O)c1C | x | -39.1 | 88.8 | x | -7.6 | 47.1* | -5.5 | -1.1
Cc1cc(NC(=O)CN2CCN(c3ccc(O)cc3)CC2)no1 | 26.5 | 98.6* | 100.7 | -3.8 | -0.4 | 34.7* | -13.4 | 0.6
O=C(O)c1ccc2c(c1)C1C=CCC1C(c1ccncc1)N2 (stereo not drawn) | 56.6 | -17.3 | 113.2 | 80.8 | -2.2 | 37.3* | 7.1 | -1.6
COc1cc(OC)cc(C(=O)NCC(=O)OCC(=O)NCc2ccco2)c1 | 2.7 | 1.0 | 102.2 | 7.0 | -9.2 | x | x | x
O=[N+]([O-])c1ccc(NNS(=O)(=O)c2cc(Cl)ccc2Cl)nc1 | -3.7 | 99.5* | 114.6 | -2.5 | 1.2 | 54.9* | -2.6 | 0.8
CC1(C)CC2(CC(c3ccccc3F)c3ccc(O)c(O)c3O2)NC(=S)N1 (stereo not drawn) | 8.8 | 99.0* | 98.9 | -1.5 | 8.7 | 49.0* | 80.9* | 4.5
COc1ccc(NCCNc2ccc(OC)cc2)cc1 | -3.2 | u | 97.6 | -3.9 | 3.0 | 0.3 | x | x
Clc1ccc(NCn2cncn2)nc1 | -6.0 | 1.2 | 103.5 | -3.2 | -0.7 | 78.5* | 63.5* | 4.1
NNc1nc2c(-c3cccc(C(F)(F)F)c3)nnn2c2ccccc12 | -4.4 | -21.5 | 116.1 | -4.9 | 118.9 | 34.6* | -106.2 | -5.8
[O-][n+]1cccc2c(Br)cc(Br)c(O)c21 | 3.0 | 10.7 | 90.9 | 13.7 | 13.3 | 8.5 | x | x
c1ccc2c3c(cc(N4CCOCC4)c2c1)OC1(N2CCOCC2)CCCCC1O3 (stereo not drawn) | -3.1 | 39.8 | 106.2 | 0.8 | -7.4 | 1.9 | x | x
CCc1c(C)sc(NC(=O)c2noc(C)c2[N+](=O)[O-])c1C#N | -7.0 | -0.5 | 112.5 | -4.7 | 13.4 | 36.7* | -36.5 | -2.9
COc1ccccc1N1CCN(/N=C/c2ccc(C(=O)O)cc2)CC1 | -6.1 | -55.0 | 89.1 | -2.8 | 12.2 | 0.2 | x | x
COc1ccc(-c2csc(Nc3cc(C)ccn3)n2)cc1C | -7.7 | -1.3 | 106.5 | -1.9 | 4.7 | -1.8 | x | x
O=C1/C(=C/c2ccc(O)c(O)c2)SC(=S)N1Nc1ccccc1 | x | x | x | x | -187.8 | 58.1* | 30.9* | 9.5
COc1ccc(S(=O)(=O)N2CCN(CC(=O)c3ccc(O)c(O)c3)CC2)cc1 | -4.6 | 98.9* | 115.6 | -3.2 | -20.1 | 71.6* | 40.6* | 0.0
CCSc1ncc(Cl)c(C(=O)Nc2sc3c(c2C(=O)NCc2cccnc2)CCCC3)n1 | -7.1 | -3.4 | 102.1 | -2.3 | -81.3 | 1.2 | x | x
NC(=O)NC(=O)COC(=O)c1ccc2noc(-c3ccccc3)c2c1 | -7.8 | -2.8 | 109.7 | -4.2 | -4.4 | 16.8 | x | x
SMILES | A3G deaminase | ALR H2O2 inh | Yeast superoxide | A3A deaminase | CendR NRP1 mod | PfM18AAP inh-1 | PfM18AAP inh-2 | CTSL1 counter
S=c1[nH]nc(Cc2n[nH]c(=S)n2-c2ccccc2)n1-c1ccccc1 | -3.1 | 93.4* | 86.8 | -4.3 | 3.0 | 35.4* | 2.2 | 3.3
Cc1ccc(C(=S)N2CCN(Cc3ccccc3)CC2)cc1 | 11.3 | -5.7 | 80.7 | -3.9 | 4.4 | 52.0* | -5.5 | 6.0
Nc1cc(-c2ccccc2)ccc1O | -9.8 | 98.8* | 98.4 | -5.0 | -1.8 | 35.1*! | 15.2 | -3.2
COc1ccc(/C=N/Nc2ncc(Br)cn2)c(OC)c1 | 4.3 | -6.7 | 76.8 | 23.8 | 4.8 | 37.9* | -47.0 | -3.4
COc1ccc(-c2csc(NC(=O)CSc3n[nH]c(C)n3)n2)cc1 | -8.2 | x | 102.1 | -2.1 | 6.7 | -0.3 | x | x
Cc1ccc(-c2nc(C(=O)NCC3CCCO3)cc3c2[nH]c2ccccc23)cc1 (stereo not drawn) | -7.1 | -6.6 | 86.0 | -4.7 | -25.7 | 1.9 | x | x
CCO[C@@H]1c2c(ccc3ccc(=O)oc23)OC(C)(C)[C@H]1O | -11.1 | -0.7 | 91.8 | -2.3 | -0.3 | x | x | x
COc1cccc(-c2nc(CS(=O)(=O)CC(=O)NCCCc3ccccc3)c(C)o2)c1 | 15.3 | -3.6 | 98.7 | 0.4 | 5.6 | -3.7 | x | x
CCOC(=O)c1ccc(NC2c3ccccc3C(=O)N2c2cccnc2)cc1 (stereo not drawn) | -9.5 | -3.0 | 109.5 | -3.1 | 9.1 | 5.6 | x | x
CCN(CC)CCCOC(=O)C1(c2ccccc2)CCCC1 | -7.3 | 4.3 | 99.0 | -6.2 | 3.7 | -10.3 | x | x
Cc1ccc(S(=O)(=O)N2CCN(CC(=O)N/N=C\c3ccc(O)c(O)c3)CC2)cc1 | -1.8 | 98.8* | 89.5 | 3.6 | -10.1 | 47.8* | 39.7* | -1.6
CCN(CC)C(=S)SCC(=O)Nc1nc(=O)c2ccccc2s1 | -0.8 | -13.4 | 97.1 | -0.2 | -0.3 | 32.1* | -53.2 | -9.4
O=C(O)C12CC3CC(C1)CC(n1ncc(NCc4ccccc4)c(Cl)c1=O)(C3)C2 | -3.1 | 2.8 | 98.9 | 1.1 | 2.0 | -2.1 | x | x
Cc1cc(C(F)(F)F)nc(NNc2nc(C)cc(C(F)(F)F)n2)n1 | x | x | x | x | 2.5 | x | x | x
CCNC(=S)NC(=NCc1cccnc1)Nc1nc(C)cc(C)n1 | -2.3 | x | 99.8 | -4.9 | 9.6 | 32.2* | -12.5 | -2.8
N#Cc1c(N)oc(-c2ccc3c(c2)OCO3)c1-c1ccc2c(c1)OCO2 | -1.7 | 6.3 | 90.8 | -0.8 | -51.9 | 47.9* | 16.0 | -2.1
O=C(NCc1ccccc1)C(c1ccco1)N1CCN(c2ccccc2F)CC1 (stereo not drawn) | x | x | x | x | -1.3 | x | x | x
Fc1ccc(CNc2ccc(CNc3ncn[nH]3)cc2)cc1 | x | x | x | x | -4.1 | 32.0* | -25.6 | -0.6
COc1cccc(-n2cc(-c3ccc(F)cc3)[nH]c2=S)c1 | -8.0 | 51.5 | 93.3 | -4.5 | -7.0 | 40.7* | 25.7 | -0.1
Cc1cc(C)n(-c2cc(O)c(-n3nc(C)cc3C)cc2O)n1 | -1.9 | 89.1* | 110.0 | 0.4 | 3.3 | 45.6* | 23.8 | 4.7
